# Experimental data published in PubChem BioAssay AID1347416 (National Center for Advancing Translational Sciences (NCATS), 2020).
# Screen size: about 4,100 compounds; about 1,600 (39%) were called active. Not shown: some 25% with an inconclusive outcome. The call rests on the fitted dose curve; in most records, active means well fitted inhibition curve with a large enough effect; inconclusive means small, poorly fitted or top-dose-only effect; inactive means no such curve, though single readings can be large or run the other way. The list shows a part of the results.
# Assay: qHTS Validation assay for Inhibitors of Plasmodium falciparum Dd2 growth in vitro; further: nearly all actives have a fitted effect of over 70% in size
# Conditions: P. falciparum Dd2 in RBCs, SYBR Green growth, 72 h; series mostly up to 28.7 µM
# Excerpt: Malaria, a parasitic disease spread to humans through the bite of a Plasmodium infected Anopheles mosquito, continues to be a global health burden affecting millions of people, with an estimated 228 million cases and 405,000 deaths in 2018. Concerns about safety and limitations of current antimalarial treatments strongly emphasize the need to develop new therapeutic options. The scarce number of chemotypes and validated drug targets with efficacy against the liver stage, have hindered development of new antimalarials. To address this, a chemoprophylactic drug discovery effort was conducted through a combined phenotypic high-throughput asexual blood stage and liver stage screen, providing a robust foundation to identify liver-stage active lead chemotypes. Compounds were initially screened against Plasmodium falciparum Dd2 strain parasites using a in vitro SYBRGreen-1 based 72 hr proliferation assay to identify novel chemotypes to advance to liver stage assays. NIH/NCATS Early Translation Branch Assay Submitter (PI): Anton Simeonov Ph.D.
# […] Assay Protocol: PROTOCOL TABLE (as described by Inglese et al., 2007) SEQUENCE No. (e.g., 1, 2, 3, etc.); PARAMETER (e.g., Cells, Incubation, Reagent, etc.); VALUE; DESCRIPTION SEQUENCE, Parameter, Description 1; Reagent; 3 uL complete malaria growth medium, 1536 TC treated Black clear bottom plate 2; Controls; 23 nL positive control artesunate (300 nM final) to column 1; Neutral control DMSO to columns 2-4 3; Compound; 23 nL of compounds in dose response concentration (29 uM to 0.5 nM final) 4; Reagent; 5 uL malaria infected red blood cells (2.5% hematocrit final, 0.3% parasitemia 5; Time; 72 hours at 37C (5% O2, 5% CO2, 90% N2; 95% Rh) 6; Reagent; 2 uL lysis buffer/SYBRGreen-1, 25 sec shake immediately following dispense 7; Time; ~16 hours at 37C (5% O2, 5% CO2, 90% N2; 95% Rh) 8; Detector; EnVision (PerkinElmer) bottom read at 485/14nm excitation and 535/25 nm emission NOTES (numbers refer to sequence above): 1; Complete Malaria Growth Media: 1X RPMI-1640 w/L-glutamine, 5.5g/L Albumax II, 367 uM Hypoxanthine, 25 mM HEPES, 0.25% Sodium Bicarbonate, 35 uM Gentamicin sulfate 2; Controls were added using the Kalypsis Pintool (Wako USA) equipped with 1536 pinhead 3; Compounds were added in a 7-point, titration with a high final concentration of 29 uM by Pintool from seven inter-plate titrations of library plates and two DMSO control plates at the beginning and end (see Yasgar et al., 2008). 4; Red blood cells infected with Plasmodium falciparum Dd2 parasites were used. 6; Lysis buffer: 20 mM Tris-HCl, 10 mM EDTA, 0.16% Saponin, 1.6% Triton-X, 10X SYBR Green. REFERENCE: Inglese J, Shamu CE, Guy RK. 2007. Reporting data from high-throughput screening of small-molecule libraries. Nat Chem Biol. doi:10.1038/nchembio0807-438 Yasgar A, Shinn P, Jadhav A, Auld D, Michael S, Zheng W, Austin CP, Inglese J, Simeonov A. 2008. Compound Management for Quantitative High-Throughput Screening. J Lab Autom 13:79-89. doi:10.1016/j.jala.2007.12.004
# Potency means the concentration at half of the fitted maximal effect.
row,Structure (SMILES),Potency
1,O[C@H]1[C@H](NCC2CCCC2)[C@@H](c2ccccc2)C[C@H]1O,6.11 µM (active)
2,COc1cc2c(cc1Oc1ccccc1)NC(=O)C21CCN(C(=O)c2ccccc2)CC1,inactive
3,COc1ccc(OC)c(S(=O)(=O)NC[C@H]2C[C@@H]3CCN2C[C@@H]3c2cc(-c3ccc(F)cc3)nn2C)c1,6.68 µM (active)
4,CCC(CC)c1cc([C@H]2CN3CC[C@H]2C[C@@H]3CNC(C)=O)nc(-c2ccncc2)n1,15.3 µM (active)
5,CCC(CC)c1cc([C@H]2CN3CC[C@H]2C[C@@H]3CNS(=O)(=O)c2cccs2)nc(-c2ccncc2)n1,2.37 µM (active)
6,COc1ccc(NC(=O)OC[C@H]2C[C@@H]3CCN2C[C@@H]3c2cc(C3CCCC3)nc(-c3ccncc3)n2)cc1,4.22 µM (active)
7,COC1C(=O)N(c2cccc(F)c2)C12CCNCC2 (stereo unspecified),10.6 µM (active)
8,CCOc1ccc(CN2C(=O)c3ccccc3Sc3ccc(C(=O)N4CCC5(CC4)OCCO5)cc32)cc1,4.22 µM (active)
9,COc1ccc2ccc(O)c(CN3CC=C(c4ccccc4)CC3)c2c1,8.41 µM (active)
10,COc1ccc(CC(=O)N2Cc3ccccc3CC3(CCCN3C)C2)cc1 (stereo unspecified),9.44 µM (active)
11,CCN1CCN(Cc2cc(Br)cc(Br)c2O)CC1,7.5 µM (active)
12,COc1cc2c(cc1OC1CCCC1)NC(=O)C21CCN(c2cnccn2)CC1,7.69 µM (active)
13,O=C(NC[C@H]1C[C@@H]2CCN1C[C@@H]2CN1CCC(Cc2ccccc2)CC1)c1ccccc1,7.69 µM (active)
14,COc1ccc(-c2cc([C@H]3CN4CC[C@H]3C[C@@H]4CNC(=O)NC3CCCCC3)n(C)n2)cc1,1.88 µM (active)
15,COc1cc2c(cc1OCC1CC1)NC(=O)C21CCN(C(=O)c2cccnc2)CC1,inactive
16,CC(C)(C)c1ccc(NC(=O)OC[C@H]2C[C@@H]3CCN2C[C@@H]3c2cc(C3CCCC3)nc(-c3ccncc3)n2)cc1,2.11 µM (active)
17,CC(C(=O)c1c[nH]c2ccccc12)N1CCN(C(=O)c2ccco2)CC1 (stereo unspecified),5.96 µM (active)
18,C=CC1CN2CCC1CC2C(OC(C)=O)c1ccnc2ccc(OC)cc12 (stereo unspecified),1.68 µM (active)
19,CN1CCN(C[C@H]2CN3CC[C@H]2C[C@@H]3CNS(=O)(=O)c2ccccc2)CC1,inactive
20,CCCCn1c(NS(=O)(=O)c2ccccc2)c(C(=O)OCC)c2nc3ccccc3nc21,10.6 µM (active)
21,N#Cc1nn(-c2c(Cl)cc(C(F)(F)F)cc2Cl)c(N)c1S(=O)C(F)(F)F (stereo unspecified),9.44 µM (active)
22,CCC(CC)c1cc([C@H]2CN3CC[C@H]2C[C@@H]3CNC(=O)c2ccc(C)cc2)nc(-c2ccncc2)n1,10.6 µM (active)
23,O=C1NC2(CCCN(Cc3ccccn3)C2)COc2ccccc21 (stereo unspecified),4.85 µM (active)

row,Structure (SMILES),Potency
1,Oc1c(Br)cc(Br)cc1CN1CCN(Cc2ccccc2)CC1,1.06 µM (active)
2,CC(C)N1CC=C(c2c[nH]c3ccccc23)CC1,10.6 µM (active)
3,CC(C)c1ccc(O)c(CN2CCN(c3ccccc3)CC2)c1,1.33 µM (active)
4,COc1cc2c(cc1OCc1ccccc1)N(C(=O)c1cc3ccccc3n1C)CC21CCN(C)CC1,2.11 µM (active)
5,Cn1nccc1CN1CCC2(CC1)C(=O)Nc1ccccc12,inactive
6,CCCCCSc1cc(O)c(C(CNC)C(C)C)cc1OC (stereo unspecified),0.168 µM (active)
7,C#C[C@H]1CN2CC[C@H]1C[C@@H]2CNCc1ccc(F)c(F)c1,13.7 µM (active)
8,COc1ccc(-c2cn(C[C@H]3C[C@@H]4CCN3C[C@@H]4C(=O)NCc3ccccc3)nn2)cc1,inactive
9,CNC(=O)Oc1cccc(-c2cn3cc(OC(=O)NC)ccc3n2)c1,inactive
10,COC(=O)C1=C(c2ccc(-c3ccccc3)c(F)c2)C[C@@H]2CC[C@H]1N2C(=O)NCc1cccc2ccccc12,10.6 µM (active)
11,Cc1noc(C)c1Cc1ccc(C(=O)N2[C@H]3CC[C@@H]2c2cnc(-c4ccccc4)nc2C3)o1,9.44 µM (active)
12,Cc1ccccc1CN1C(=O)CN=C(c2ccccc2)c2cc(Cl)ccc21,16.8 µM (active)
13,COc1cccc(CC(=O)N2[C@H]3CC[C@@H]2c2cnc(-c4ccc(F)cc4)nc2C3)c1,inactive
14,CC[C@H]1CN2CC[C@H]1C[C@@H]2CNCc1ccc(SC)cc1,4.33 µM (active)
15,Cc1nc(-c2ccccc2)cc([C@H]2CN3CC[C@H]2C[C@@H]3CN(Cc2ccco2)Cc2ccco2)n1,2.99 µM (active)
16,COc1cc2c(cc1OCC1CC1)NC(=O)C21CCN(c2nccs2)CC1,21.7 µM (active)
17,O=C(C[C@@H]1NCCC[C@H]1O)Cn1cnc2cc(Br)c(Cl)cc2c1=O,2.37 µM (active)
18,COc1cccc([C@@H]2CCN(Cc3[nH]c4ccccc4c3C)C[C@H]2O)c1,1.5 µM (active)
19,O=C(Nc1ccccc1)OC[C@H]1C[C@@H]2CCN1C[C@@H]2c1cc(C2CCCC2)nc(-c2ccncc2)n1,1.68 µM (active)
20,COc1cc2c(cc1OCc1ccccc1)NC(=O)C21CCN(c2ccccn2)CC1,15.3 µM (active)
21,O=C(c1cc(C(=O)NCc2ccccc2)c(=O)n(Cc2ccccc2)c1)c1cc(Br)ccc1O,4.73 µM (active)
22,O=C(Nc1ccc2n(c1=O)C[C@H]1C[C@@H]2CN(Cc2ccc(F)cc2)C1)c1cccs1,15.3 µM (active)
23,Cc1nc(-c2ccco2)cc([C@H]2CN3CC[C@H]2C[C@@H]3CNCc2ccccc2)n1,4.33 µM (active)
